In PubChem BioAssay (NCATS):
Inconclusive results are not listed. The source made the active and inactive calls. Calls come from the whole dose curve; as a rule, active = well fitted cell-killing curve with a large enough effect; inconclusive = small, poorly fitted or top-dose-only effect, or effect the other way; inactive = flat fitted curve, though single readings scatter.

Assays:
Experiment in all cases: Primary qHTS to identify gynecologic anti-cancer compounds using libraries of approved drugs and bioactive compounds (AID 1345084); note: nearly all actives have a fitted effect of over 55% in size
C33A = settings: Gynecologic cancer cell panel viability, ATPlite luminescence, 48 h; series mostly up to 57.5 µM
Summary of the method: (§1)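 Cell viability after 48 h drug treatment, ATPlite luminescence readout; five doses.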

CAOV3 = settings: Gynecologic cancer cell panel viability, ATPlite luminescence, 48 h; series mostly up to 57.5 µM
Summary of the method: as §1

CASKI = settings: Gynecologic cancer cell panel viability, ATPlite luminescence, 48 h; series mostly up to 57.5 µM
Summary of the method: as §1

Es-2 = settings: Gynecologic cancer cell panel viability, ATPlite luminescence, 48 h; series mostly up to 57.5 µM
Summary of the method: as §1

HeLa = settings: Gynecologic cancer cell panel viability, ATPlite luminescence, 48 h; series mostly up to 57.5 µM
Summary of the method: as §1

Hek293T = settings: Gynecologic cancer cell panel viability, ATPlite luminescence, 48 h, control line for the selectivity index; series mostly up to 57.5 µM
Summary of the method: as §1

JEG-3 = settings: Gynecologic cancer cell panel viability, ATPlite luminescence, 48 h; series mostly up to 57.5 µM
Summary of the method: as §1

OV90 = settings: Gynecologic cancer cell panel viability, ATPlite luminescence, 48 h; series mostly up to 57.5 µM
Summary of the method: as §1

PA-1 = settings: Gynecologic cancer cell panel viability, ATPlite luminescence, 48 h; series mostly up to 57.5 µM
Summary of the method: as §1

SKOV3 = settings: Gynecologic cancer cell panel viability, ATPlite luminescence, 48 h; series mostly up to 57.5 µM
Summary of the method: as §1

Tov-21-G = settings: Gynecologic cancer cell panel viability, ATPlite luminescence, 48 h; series mostly up to 57.5 µM
Summary of the method: as §1

Tov112D = settings: Gynecologic cancer cell panel viability, ATPlite luminescence, 48 h; series mostly up to 57.5 µM
Summary of the method: as §1
% is set by controls: 0 for no effect and ±100 for the full control effect.

CC(C)CN(C[C@@H](O)[C@H](Cc1ccccc1)NC(=O)O[C@@H]1CO[C@H]2OCC[C@H]21)S(=O)(=O)c1ccc(N)cc1
inactive: Potency (C33A) | Potency (CAOV3) | Potency (CASKI) | Potency (Es-2) | Potency (HeLa) | Potency (Hek293T) | Potency (JEG-3) | Potency (OV90) | Potency (PA-1) | Potency (SKOV3) | Potency (Tov-21-G) | Potency (Tov112D)

CON(C)C(=O)[C@H](O)[C@H](Cc1ccccc1)NC(=O)c1cc2cc(Cl)ccc2[nH]1
inactive: Potency (C33A) | Potency (CAOV3) | Potency (CASKI) | Potency (Es-2) | Potency (HeLa) | Potency (Hek293T) | Potency (JEG-3) | Potency (OV90) | Potency (PA-1) | Potency (SKOV3) | Potency (Tov-21-G) | Potency (Tov112D)

CN(C)CCn1cc(S(=O)(=O)c2cccc(F)c2)c2cccnc21
inactive: Potency (C33A) | Potency (CAOV3) | Potency (CASKI) | Potency (Es-2) | Potency (HeLa) | Potency (Hek293T) | Potency (JEG-3) | Potency (OV90) | Potency (PA-1) | Potency (SKOV3) | Potency (Tov-21-G) | Potency (Tov112D)

C=CC[C@]12C[C@@H](OC)C(=O)C(OC)=C1O[C@@H](c1cc(OC)c3c(c1)OCO3)[C@@H]2C
inactive: Potency (C33A) | Potency (CAOV3) | Potency (CASKI) | Potency (Es-2) | Potency (HeLa) | Potency (Hek293T) | Potency (JEG-3) | Potency (OV90) | Potency (PA-1) | Potency (SKOV3) | Potency (Tov-21-G) | Potency (Tov112D)

CC1OC(OCC2OC(OC3CCC4(C)C(CCC5(C)C4CC=C4C6CC(C)(C)CCC6(C(=O)OC6OC(CO)C(O)C(O)C6O)CCC45C)C3(C)CO)C(O)C(O)C2O)C(O)C(O)C1O (stereo not drawn)
inactive: activity change, negative = cytotoxicity (C33A) 10.1% [at 11.6 µM] | activity change, negative = cytotoxicity (CAOV3) 17.5% [at 11.6 µM] | activity change, negative = cytotoxicity (CASKI) 14.8% [at 11.6 µM] | activity change, negative = cytotoxicity (Es-2) 0.0336% [at 11.6 µM] | activity change, negative = cytotoxicity (HeLa) -1.23% [at 11.6 µM] | activity change, negative = cytotoxicity (Hek293T) -5.88% [at 11.6 µM] | activity change, negative = cytotoxicity (JEG-3) -1.04% [at 11.6 µM] | activity change, negative = cytotoxicity (OV90) -5.44% [at 11.6 µM] | activity change, negative = cytotoxicity (PA-1) -0.107% [at 11.6 µM] | activity change, negative = cytotoxicity (SKOV3) 24.6% [at 11.6 µM] | activity change, negative = cytotoxicity (Tov-21-G) 2.94% [at 11.6 µM] | activity change, negative = cytotoxicity (Tov112D) -1.29% [at 11.6 µM]

CC1C(=O)CC2C3CCC(C(=O)O)C12CC3(C)CO (stereo not drawn)
inactive: Potency (C33A) | Potency (CAOV3) | Potency (CASKI) | Potency (Es-2) | Potency (HeLa) | Potency (Hek293T) | Potency (JEG-3) | Potency (OV90) | Potency (PA-1) | Potency (SKOV3) | Potency (Tov-21-G) | Potency (Tov112D)

COC(=O)C1=COC(OC2OC(CO)C(O)C(O)C2O)C2C1C=CC2(O)CO (stereo not drawn)
inactive: Potency (C33A) | Potency (CAOV3) | Potency (CASKI) | Potency (Es-2) | Potency (HeLa) | Potency (Hek293T) | Potency (JEG-3) | Potency (OV90) | Potency (PA-1) | Potency (SKOV3) | Potency (Tov-21-G) | Potency (Tov112D)

O=c1[nH]ccc2cc(OC3CCNCC3)ccc12
inactive: Potency (C33A) | Potency (CAOV3) | Potency (CASKI) | Potency (Es-2) | Potency (HeLa) | Potency (Hek293T) | Potency (JEG-3) | Potency (OV90) | Potency (PA-1) | Potency (SKOV3) | Potency (Tov-21-G) | Potency (Tov112D)

CC1(C)CCCC2(C)C1C(O)C=C(CO)C2(O)CO (stereo not drawn)
inactive: Potency (C33A) | Potency (CAOV3) | Potency (CASKI) | Potency (Es-2) | Potency (HeLa) | Potency (Hek293T) | Potency (JEG-3) | Potency (OV90) | Potency (PA-1) | Potency (SKOV3) | Potency (Tov-21-G) | Potency (Tov112D)

CC(C)C(NC(=O)c1ccc2ccccc2n1)C(=O)NC(CC(=O)O)C(=O)COc1c(F)cccc1F (stereo not drawn)
inactive: Potency (C33A) | Potency (CAOV3) | Potency (CASKI) | Potency (Es-2) | Potency (HeLa) | Potency (Hek293T) | Potency (JEG-3) | Potency (OV90) | Potency (PA-1) | Potency (SKOV3) | Potency (Tov-21-G) | Potency (Tov112D)

C=C1C(O)C(O)C2(CC3C(C)=CCC4C(C)(CO)CCCC34C)OC2C1O (stereo not drawn)
inactive: Potency (C33A) | Potency (CAOV3) | Potency (CASKI) | Potency (Es-2) | Potency (HeLa) | Potency (Hek293T) | Potency (JEG-3) | Potency (OV90) | Potency (PA-1) | Potency (SKOV3) | Potency (Tov-21-G) | Potency (Tov112D)

N#C[C@@H]1CCCN1C(=O)CNC12CC3CC(CC(O)(C3)C1)C2
inactive: Potency (C33A) | Potency (CAOV3) | Potency (CASKI) | Potency (Es-2) | Potency (HeLa) | Potency (Hek293T) | Potency (JEG-3) | Potency (OV90) | Potency (PA-1) | Potency (SKOV3) | Potency (Tov-21-G) | Potency (Tov112D)

CC(=O)OC1C(OC(=O)c2ccccc2)C2C(C)(C)CC(=O)CC2(C)C23CCC(C)(C2)C(O)CC13 (stereo not drawn)
inactive: Potency (C33A) | Potency (CAOV3) | Potency (CASKI) | Potency (Es-2) | Potency (HeLa) | Potency (Hek293T) | Potency (JEG-3) | Potency (OV90) | Potency (PA-1) | Potency (SKOV3) | Potency (Tov-21-G) | Potency (Tov112D)

COC(=O)[C@@]1(c2ccc(C)cc2)C[C@H]1CN1CCC(O)(c2ccccc2)CC1
inactive: Potency (C33A) | Potency (CAOV3) | Potency (CASKI) | Potency (Es-2) | Potency (HeLa) | Potency (Hek293T) | Potency (JEG-3) | Potency (OV90) | Potency (PA-1) | Potency (SKOV3) | Potency (Tov-21-G) | Potency (Tov112D)
